# Inconclusive results are not listed. Calls of active or inactive are those of the source. How the source made its calls: active means hit-call score of the fitted dose curve at least 0.9, where 1 is the maximum; inconclusive means response in the unintended direction; inactive means score below 0.9.
# How the values were obtained:
# PGR (gene 5241) = PGR (gene 5241) (UniProt P06401); assay: NVS_NR_hPR: NovaScreen (NVS) Nuclear Receptor Binding Assay for human Progestron Receptor (PR) (AID 2283360);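 further: active means loss of bound radioligand signal versus DMSO baseline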
# PGR (gene 5241), sequence (P06401 whole entry, looked up): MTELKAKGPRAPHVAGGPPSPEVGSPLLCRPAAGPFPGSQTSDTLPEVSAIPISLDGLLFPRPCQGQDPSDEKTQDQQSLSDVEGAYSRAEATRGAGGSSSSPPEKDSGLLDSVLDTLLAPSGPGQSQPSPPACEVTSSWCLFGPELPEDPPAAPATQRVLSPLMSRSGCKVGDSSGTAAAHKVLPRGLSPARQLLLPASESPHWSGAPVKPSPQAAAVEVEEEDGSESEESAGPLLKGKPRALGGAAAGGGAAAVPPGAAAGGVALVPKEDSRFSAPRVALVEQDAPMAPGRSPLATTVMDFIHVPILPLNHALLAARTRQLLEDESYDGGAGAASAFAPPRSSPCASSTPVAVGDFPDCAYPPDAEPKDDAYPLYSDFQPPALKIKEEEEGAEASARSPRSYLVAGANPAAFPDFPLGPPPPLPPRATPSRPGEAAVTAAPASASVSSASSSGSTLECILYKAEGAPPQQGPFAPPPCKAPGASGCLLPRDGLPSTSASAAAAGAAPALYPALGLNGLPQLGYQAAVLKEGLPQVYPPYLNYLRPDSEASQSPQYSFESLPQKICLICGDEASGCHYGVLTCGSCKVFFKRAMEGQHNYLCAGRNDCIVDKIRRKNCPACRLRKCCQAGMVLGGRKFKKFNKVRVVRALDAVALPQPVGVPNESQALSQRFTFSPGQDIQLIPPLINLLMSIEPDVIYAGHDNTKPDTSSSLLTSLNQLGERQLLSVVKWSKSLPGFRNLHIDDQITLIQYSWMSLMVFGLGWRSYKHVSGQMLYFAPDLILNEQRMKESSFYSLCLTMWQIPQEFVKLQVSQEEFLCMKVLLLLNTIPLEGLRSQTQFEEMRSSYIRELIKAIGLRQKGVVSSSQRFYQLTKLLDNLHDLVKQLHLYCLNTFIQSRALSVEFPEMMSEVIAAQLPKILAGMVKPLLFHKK
# Summary of the method: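 Radioligand competition binding on receptor extracted from T47D cells, read by scintillation counting 18 h after dosing. Loss of signal versus DMSO; primary screen in duplicate at 25 uM, actives followed in concentration series.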
# [1] = target: Estrogen receptor (Homo sapiens) (UniProt P03372); assay: OT_ER_ERaERa_1440: Odyssey Thera (OT) 24-hour HEK293T Protein-Complementation Assay for Estrogen Receptor-alpha/-alpha Homodimer (AID 2283349);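 further: hits raise fluorescence above DMSO for agonists and antagonists alike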
# Estrogen receptor (Homo sapiens), sequence (P03372 whole entry, looked up, the tested form may be a part): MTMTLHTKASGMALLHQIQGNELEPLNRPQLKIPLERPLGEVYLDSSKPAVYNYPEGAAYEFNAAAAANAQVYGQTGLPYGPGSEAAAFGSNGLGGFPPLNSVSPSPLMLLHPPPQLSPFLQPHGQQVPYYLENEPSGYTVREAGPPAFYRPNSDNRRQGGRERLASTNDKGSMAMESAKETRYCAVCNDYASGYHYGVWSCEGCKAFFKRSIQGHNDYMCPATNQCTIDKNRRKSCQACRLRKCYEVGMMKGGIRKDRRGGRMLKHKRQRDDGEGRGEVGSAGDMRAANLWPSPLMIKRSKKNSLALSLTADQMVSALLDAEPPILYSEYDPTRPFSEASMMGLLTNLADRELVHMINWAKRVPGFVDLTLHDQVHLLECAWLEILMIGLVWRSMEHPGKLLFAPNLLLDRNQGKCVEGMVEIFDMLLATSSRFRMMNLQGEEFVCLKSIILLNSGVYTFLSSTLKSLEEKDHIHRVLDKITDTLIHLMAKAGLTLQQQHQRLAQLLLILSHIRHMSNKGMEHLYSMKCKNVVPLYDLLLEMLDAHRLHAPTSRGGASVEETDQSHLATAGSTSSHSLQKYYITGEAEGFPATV
# Summary of the method: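 HEK293T, stable ERα LBD (aa 310-547) homodimer PCA; 24 h compound exposure; mean fluorescence intensity (nuclear for agonists, nuclear plus cytoplasmic for antagonists) vs vehicle; positive fitting direction, DMSO baseline.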
# [2] = target: Estrogen receptor (Homo sapiens) (UniProt P03372); assay: OT_ER_ERaERa_0480: Odyssey Thera (OT) 8-hour HEK293T Protein-Complementation Assay for Estrogen Receptor-alpha/-alpha Homodimer (AID 2283351);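 further: rise in fluorescence from reassembled reporter fragments on ERα LBD homodimer in nucleus or whole cell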
# Summary of the method: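 Cells were treated for 8 hours, then imaged on a laser scanning plate cytometer. Complementation of reporter fragments fused to the human ERα ligand-binding domain (residues 310-547) in HEK293T gave fluorescence, and gain of signal over vehicle was fitted.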
# [3] = target: T1, Estrogen receptor (Homo sapiens) + Estrogen receptor beta (Homo sapiens) (UniProt P03372+Q92731); assay: OT_ER_ERaERb_0480: Odyssey Thera (OT) 8-hour HEK293T Protein-Complementation Assay for Estrogen Receptor-alpha/-beta Heterodimer (AID 2283352)
# T1 sequence (P03372 whole entry, looked up, the tested form may be a part): as above
# T1 sequence (Q92731 whole entry, looked up, the tested form may be a part): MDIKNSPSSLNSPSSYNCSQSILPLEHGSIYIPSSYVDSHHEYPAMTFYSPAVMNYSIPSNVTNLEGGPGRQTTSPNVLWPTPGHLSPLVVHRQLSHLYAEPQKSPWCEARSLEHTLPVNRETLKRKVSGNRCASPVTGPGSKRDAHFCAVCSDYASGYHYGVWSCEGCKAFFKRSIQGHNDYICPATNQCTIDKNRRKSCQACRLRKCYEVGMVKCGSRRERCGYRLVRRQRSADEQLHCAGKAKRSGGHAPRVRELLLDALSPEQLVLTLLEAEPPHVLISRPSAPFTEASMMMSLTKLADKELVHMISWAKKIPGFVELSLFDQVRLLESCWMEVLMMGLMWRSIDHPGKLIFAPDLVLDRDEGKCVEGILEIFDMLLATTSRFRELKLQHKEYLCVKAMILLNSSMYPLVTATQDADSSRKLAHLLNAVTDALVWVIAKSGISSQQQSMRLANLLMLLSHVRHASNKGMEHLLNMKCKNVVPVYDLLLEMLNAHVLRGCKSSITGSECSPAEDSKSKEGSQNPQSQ
# Summary of the method: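 Human HEK293T cells were treated for 8 hours and receptor heterodimerisation was detected through reconstitution of a fluorescent reporter split between ER-alpha and ER-beta ligand-binding domains. Activity was analysed as gain of signal against DMSO.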
# [4] = target: Androgen Receptor/SRC-1 Co-activator, AR (gene 367) (UniProt P10275); assay: OT_AR_ARSRC1_0960: Odyssey Thera (OT) 16-hour HEK293T Protein-Complementation Assay for Androgen Receptor/SRC-1 Co-activator (AID 2283353);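 further: actives raise the signal above DMSO so potency reflects increased AR and SRC-1 complex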
# Androgen Receptor/SRC-1 Co-activator, AR (gene 367), sequence (P10275 whole entry, looked up, the tested form may be a part): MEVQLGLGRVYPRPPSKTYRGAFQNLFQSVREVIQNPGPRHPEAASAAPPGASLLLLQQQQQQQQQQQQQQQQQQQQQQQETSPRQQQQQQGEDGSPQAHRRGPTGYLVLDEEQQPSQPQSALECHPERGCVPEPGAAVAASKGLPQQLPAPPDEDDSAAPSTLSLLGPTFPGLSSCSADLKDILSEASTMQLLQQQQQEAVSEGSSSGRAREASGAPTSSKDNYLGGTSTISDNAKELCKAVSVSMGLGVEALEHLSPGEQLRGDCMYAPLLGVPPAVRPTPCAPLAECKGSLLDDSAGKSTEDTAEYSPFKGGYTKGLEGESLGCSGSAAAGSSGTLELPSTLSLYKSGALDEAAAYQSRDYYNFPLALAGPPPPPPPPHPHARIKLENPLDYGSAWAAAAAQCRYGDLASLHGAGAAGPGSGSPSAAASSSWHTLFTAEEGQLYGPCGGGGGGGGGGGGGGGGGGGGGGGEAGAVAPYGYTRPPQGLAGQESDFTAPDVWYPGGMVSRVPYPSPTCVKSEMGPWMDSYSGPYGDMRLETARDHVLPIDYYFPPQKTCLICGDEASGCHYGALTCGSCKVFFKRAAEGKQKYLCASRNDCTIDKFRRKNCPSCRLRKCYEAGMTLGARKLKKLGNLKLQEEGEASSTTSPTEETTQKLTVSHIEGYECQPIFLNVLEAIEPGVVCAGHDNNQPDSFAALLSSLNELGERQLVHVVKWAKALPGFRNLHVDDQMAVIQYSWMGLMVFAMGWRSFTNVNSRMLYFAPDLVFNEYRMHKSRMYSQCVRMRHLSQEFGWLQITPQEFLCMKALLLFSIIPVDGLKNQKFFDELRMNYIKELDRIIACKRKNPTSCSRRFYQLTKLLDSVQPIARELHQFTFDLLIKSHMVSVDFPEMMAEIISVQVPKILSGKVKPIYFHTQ
# Summary of the method: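 Stable HEK293T line carries AR and SRC-1 each linked to a Venus fragment; chemicals are applied for 16 h, cells imaged at two wavelengths, and the 488 nm nucleus/cytoplasm ratio is taken as the signal, rising relative to DMSO.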
# [5] = target: Androgen Receptor/SRC-1 Co-activator, AR (gene 367) (UniProt P10275); assay: OT_AR_ARSRC1_0480: Odyssey Thera (OT) 8-hour HEK293T Protein-Complementation Assay for Androgen Receptor/SRC-1 Co-activator (AID 2283354);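 further: hits raise the complementation signal above DMSO so AC50 marks enhancers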
# Summary of the method: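 Reconstituted split-Venus YFP signal from AR–SRC-1 interaction, read by imaging 8 h post-dose in stable HEK293T lines. The 488 nm nucleus-to-cytoplasm ratio (≥400 cells/image) was fitted upward against DMSO.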
# [6] = target: T1, Estrogen receptor (Homo sapiens) + Estrogen receptor beta (Homo sapiens); assay: OT_ER_ERaERb_1440: Odyssey Thera (OT) 24-hour HEK293T Protein-Complementation Assay for Estrogen Receptor-alpha/-beta Homodimer (AID 2283356);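 further: heteromer of ER alpha and ER beta binding domains; hits raise reporter fluorescence and both agonists and antagonists give an increase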
# Summary of the method: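 24 h exposure; HEK293T PCA cells with ERα/ERβ LBD fragments; signal rise in nuclear or whole-cell fluorescence over vehicle.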
# [7] = target: Estrogen receptor beta (Homo sapiens) (UniProt Q92731); assay: OT_ER_ERbERb_0480: Odyssey Thera (OT) 8-hour HEK293T Protein-Complementation Assay for Estrogen Receptor-beta/-beta Homodimer (AID 2283357);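 further: active means signal gain over DMSO baseline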
# Estrogen receptor beta (Homo sapiens), sequence (Q92731 whole entry, looked up, the tested form may be a part): as the sequence (Q92731 whole entry, looked up, the tested form may be a part) above
# Summary of the method: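 ER-beta LBD homodimer PCA stably expressed in HEK293T; 8 h compound exposure, then formaldehyde fixation and Draq5 staining. Gain in nuclear/cytoplasmic fluorescence intensity versus DMSO vehicle, read on laser scanning cytometer.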
# [8] = target: Retinoic acid receptor alpha (Homo sapiens) (UniProt P10276); assay: NVS_NR_hRAR_Antagonist: NovaScreen (NVS) Nuclear Receptor Binding Assay for human Retinoic Acid Alpha Receptor Antagonism (RAR) (AID 2283358)
# Retinoic acid receptor alpha (Homo sapiens), sequence (P10276 whole entry, looked up): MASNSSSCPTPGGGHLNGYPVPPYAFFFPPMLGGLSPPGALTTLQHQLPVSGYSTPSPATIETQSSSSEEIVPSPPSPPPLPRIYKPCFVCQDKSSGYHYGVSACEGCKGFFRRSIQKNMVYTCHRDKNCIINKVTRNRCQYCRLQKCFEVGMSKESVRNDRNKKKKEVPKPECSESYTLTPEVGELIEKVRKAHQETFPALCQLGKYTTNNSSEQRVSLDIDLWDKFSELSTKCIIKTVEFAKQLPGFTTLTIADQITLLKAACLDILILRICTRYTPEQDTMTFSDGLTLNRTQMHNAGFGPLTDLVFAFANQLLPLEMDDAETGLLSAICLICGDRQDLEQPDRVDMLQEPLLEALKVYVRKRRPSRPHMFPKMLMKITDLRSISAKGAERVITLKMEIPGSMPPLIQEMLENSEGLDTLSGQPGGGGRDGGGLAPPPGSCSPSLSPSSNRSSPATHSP
# Summary of the method: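 RARalpha antagonism was read by TR-FRET as loss of binding signal versus DMSO, 2 h after chemical addition, in a biochemical format. Single-concentration duplicates (25 uM) were run first, and actives were retested in concentration series.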
# [9] = target: human Peroxisome Proliferator-activated Receptor alpha (PPARa), PPARA (gene 5465) (UniProt Q07869); assay: NVS_NR_hPPARa: NovaScreen (NVS) Nuclear Receptor Binding Assay for human Peroxisome Proliferator-activated Receptor alpha (PPARa) (AID 2283359);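 further: activity means loss of TR-FRET signal versus DMSO baseline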
# human Peroxisome Proliferator-activated Receptor alpha (PPARa), PPARA (gene 5465), sequence (Q07869 whole entry, looked up): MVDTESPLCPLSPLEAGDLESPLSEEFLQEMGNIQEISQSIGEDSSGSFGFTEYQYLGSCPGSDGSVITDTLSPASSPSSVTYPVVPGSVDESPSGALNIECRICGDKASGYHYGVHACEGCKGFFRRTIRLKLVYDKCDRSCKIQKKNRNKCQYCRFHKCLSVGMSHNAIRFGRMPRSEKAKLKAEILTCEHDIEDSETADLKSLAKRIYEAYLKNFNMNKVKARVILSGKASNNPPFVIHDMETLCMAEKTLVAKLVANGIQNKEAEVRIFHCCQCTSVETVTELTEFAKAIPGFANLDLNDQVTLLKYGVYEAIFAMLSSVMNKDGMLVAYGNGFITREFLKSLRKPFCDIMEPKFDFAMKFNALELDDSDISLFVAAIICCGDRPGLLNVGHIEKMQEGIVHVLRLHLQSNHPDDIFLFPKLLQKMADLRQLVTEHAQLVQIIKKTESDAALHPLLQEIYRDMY
# Protocol: NVS_NR_hPPARa is a biochemical, single-readout assay that uses extracted gene-proteins in a cell-free assay. Measurements were taken 1 hour after chemical dosing in a 384-well plate.NVS_NR_hPPARa is one of one assay component(s) measured or calculated from the NVS_NR_hPPARa assay. It is designed to make measurements of fluorescent resonance energy transfer, a form of binding reporter, as detected with fluorescent resonance energy transfer signals by Time-Resolved Fluorescence Resonance Energy Transfer (TR-FRET) technology.Data from the assay component NVS_NR_hPPARa was analyzed into 1 assay endpoint. This assay endpoint, NVS_NR_hPPARa, was analyzed in the positive analysis fitting direction relative to DMSO as the negative control and baseline of activity. Using a type of binding reporter, loss-of-signal activity can be used to understand changes in the binding as they relate to the gene PPARA. Furthermore, this assay endpoint can be referred to as a primary readout, because the performed assay has only produced 1 assay endpoint. To generalize the intended target to other relatable targets, this assay endpoint is annotated to the nuclear receptor intended target family, where the subfamily is non-steroidal.
# Binding assays used specific radioligands (tritiated, iodinated) with non-radioactive competitive displacement ligands in agonist or antagonist protocols (as indicated) and various reference compounds and inhibitors to titrate specific binding to receptors and transporters. Most enzyme assays (CYPs, kinases, phosphatases, proteases, HDACs) used recombinant protein and specific substrates (fluorescence mostly, some colorimetric and radioactive) and inhibitors, followed by a biochemical separation of substrate and product. All assays for the biochemical HTS were initially run in duplicate at a single concentration (10 uM for CYP450 assays and 25 uM for all others). […] Each assay was run with positive and negative controls, and concurrent controls on every plate. The follow-up (secondary) screen tested active chemical-pairs in concentration series, as well as a few additional assays not tested in the primary screen, some selected negative inactives, and several cases re-run in the concentration series for confirmatory purposes.
structure (smiles),measurement,setting,value
c1ccc(C[P+](c2ccccc2)(c2ccccc2)c2ccccc2)cc1,outcome,PGR (gene 5241),inactive
CC(C)OC=O,outcome,[1],inactive
same,outcome,[2],inactive
CCCCOC(=O)C(C)O (stereo not drawn),outcome,[1],inactive
same,outcome,[2],inactive
CCN(CC)c1ccc(C=O)cc1,AC50,PGR (gene 5241),41.5 µM (active)
F[Si-2](F)(F)(F)(F)F,outcome,[1],inactive
same,outcome,[2],inactive
same,outcome,[3],inactive
same,outcome,[4],inactive
same,outcome,[5],inactive
same,outcome,[6],inactive
CC(C)Nc1ccc(NC(C)C)c2c1C(=O)c1ccccc1C2=O,outcome,[1],inactive
same,outcome,[2],inactive
same,outcome,[6],inactive
same,outcome,[7],inactive
Cc1ccc(O)c(-n2nc3ccccc3n2)c1,outcome,[1],inactive
same,outcome,[2],inactive
same,outcome,[3],inactive
same,outcome,[6],inactive
same,outcome,[7],inactive
O=C1C=CC(=O)N1c1ccccc1,outcome,[1],inactive
same,outcome,[2],inactive
same,AC50,[4],16.4 µM (active)
same,AC50,[5],25.6 µM (active)
same,outcome,[6],inactive
COCCOCCC[Si](C)(O[Si](C)(C)C)O[Si](C)(C)C,AC50,[1],76.1 µM (active)
same,outcome,[2],inactive
same,AC50,[3],50 µM (active)
same,AC50,[4],34.3 µM (active)
same,outcome,[5],inactive
same,AC50,[6],58.7 µM (active)
same,AC50,[7],51.5 µM (active)
CCCCCCCCn1sc(Cl)c(Cl)c1=O,outcome,[1],inactive
same,outcome,[2],inactive
same,outcome,[7],inactive
CCN=C1C=CC(=C(c2ccc(N(CC)CC)cc2)c2ccc(N(CC)CC)cc2)c2ccccc21,outcome,[1],inactive
same,outcome,[2],inactive
same,outcome,[3],inactive
same,AC50,[4],0.451 µM (active)
same,AC50,[5],1.04 µM (active)
same,outcome,[6],inactive
same,outcome,[7],inactive
CCc1cc(Cc2cc(CC)c(N)c(CC)c2)cc(CC)c1N,outcome,[1],inactive
same,outcome,[2],inactive
same,outcome,[3],inactive
same,AC50,[6],12.4 µM (active)
same,outcome,[7],inactive
CCCCCCCCCc1ccc(OCCO)cc1,AC50,[1],19.7 µM (active)
same,outcome,[2],inactive
same,AC50,[3],4.81 µM (active)
same,AC50,[4],20 µM (active)
same,AC50,[5],25.4 µM (active)
same,AC50,[6],4.94 µM (active)
same,AC50,[7],4.92 µM (active)
CC(C)(C)c1cc(Cc2cc(C(C)(C)C)c(O)c(C(C)(C)C)c2)cc(C(C)(C)C)c1O,outcome,[1],inactive
same,outcome,[2],inactive
same,outcome,[3],inactive
same,outcome,[6],inactive
same,outcome,[7],inactive
CCCCCCCC/C=C\CCCCCCCC(=O)OCC(O)CO (stereo not drawn),outcome,[1],inactive
same,outcome,[2],inactive
same,outcome,[3],inactive
same,outcome,[4],inactive
same,outcome,[5],inactive
same,outcome,[6],inactive
same,outcome,[7],inactive
same,outcome,[8],inactive
same,AC50,[9],17 µM (active)
CCCCCCCC/C=C\CCCCCCCC(=O)N(C)CC(=O)O,outcome,[1],inactive
same,outcome,[3],inactive
same,outcome,[6],inactive
same,outcome,[7],inactive
same,outcome,[9],inactive
CSc1ccc(O)cc1C,outcome,PGR (gene 5241),inactive
N#Cc1ccccc1O,outcome,[1],inactive
same,outcome,[2],inactive
CC(=O)CCC(C)C,AC50,[1],69.3 µM (active)
same,outcome,[2],inactive
CCC(Cc1c(I)cc(I)c(N)c1I)C(=O)O (stereo not drawn),outcome,[1],inactive
same,AC50,[2],66.3 µM (active)
CCOC(OCC)OCC,outcome,[1],inactive
same,outcome,[2],inactive
same,outcome,[3],inactive
same,outcome,[6],inactive
same,outcome,[7],inactive
CC(C)(C)c1cc(CCC(=O)OCC(COC(=O)CCc2cc(C(C)(C)C)c(O)c(C(C)(C)C)c2)(COC(=O)CCc2cc(C(C)(C)C)c(O)c(C(C)(C)C)c2)COC(=O)CCc2cc(C(C)(C)C)c(O)c(C(C)(C)C)c2)cc(C(C)(C)C)c1O,outcome,[1],inactive
same,outcome,[6],inactive
same,outcome,[7],inactive
CCN(CC)c1ccc(N=Nc2ccccc2)cc1,outcome,PGR (gene 5241),inactive
CCCCC(CC)COC(=O)c1ccc(N(C)C)cc1 (stereo not drawn),outcome,[1],inactive
same,outcome,[2],inactive
same,outcome,[3],inactive
same,outcome,[6],inactive
same,outcome,[7],inactive
Cc1cnccn1,outcome,PGR (gene 5241),inactive
O=C=Nc1cccc2c(N=C=O)cccc12,outcome,PGR (gene 5241),inactive
C[C@]12CC[C@H]3C(=CCc4cc(O)ccc43)[C@@H]1CCC2=O,AC50,[4],1.42 µM (active)
same,AC50,[5],0.555 µM (active)
same,AC50,PGR (gene 5241),46.7 µM (active)
OCC1CCCO1 (stereo not drawn),outcome,[1],inactive
same,outcome,[2],inactive
same,outcome,[3],inactive
same,outcome,[4],inactive
same,outcome,[6],inactive
same,outcome,[7],inactive
CCCCCCCCCCCCCC[P+](CCCC)(CCCC)CCCC,outcome,[1],inactive
same,outcome,[2],inactive
same,AC50,[4],3.59 µM (active)
same,AC50,[5],12.3 µM (active)
same,outcome,[6],inactive
same,outcome,[7],inactive
same,AC50,[9],8.54 µM (active)
CCOC(=O)C1CC(=O)C(=C(O)C2CC2)C(=O)C1 (stereo not drawn),outcome,[1],inactive
same,outcome,[2],inactive
same,outcome,[6],inactive
CCCCOC(=O)[C@H](C)O,outcome,[1],inactive
same,outcome,[2],inactive
CCN(CC)c1ccc(C=O)c(O)c1,AC50,PGR (gene 5241),41.7 µM (active)
Oc1ccc(C2(c3ccc(O)c(C4CCCCC4)c3)CCCCC2)cc1C1CCCCC1,outcome,PGR (gene 5241),inactive
Cc1ccc([N+](=O)[O-])c(C)c1,outcome,[1],inactive
same,outcome,[2],inactive
CCCCCCCCCCCCC[N+](C)(C)Cc1ccccc1,outcome,[1],inactive
same,outcome,[2],inactive
same,AC50,[4],14.7 µM (active)
same,AC50,[5],14.6 µM (active)
same,outcome,[7],inactive
same,AC50,[8],9.07 µM (active)
same,AC50,[9],21 µM (active)
O=C(c1ccccc1)c1ccc(O)cc1O,AC50,[1],22.7 µM (active)
same,AC50,[2],22.7 µM (active)
CCN=c1cc2oc3cc(NCC)c(C)cc3c(-c3ccccc3C(=O)OCC)c-2cc1C,AC50,[1],62.3 µM (active)
same,AC50,[2],12.2 µM (active)
same,AC50,[3],71.3 µM (active)
same,AC50,[4],0.55 µM (active)
same,AC50,[5],12.5 µM (active)
same,outcome,[6],inactive
same,AC50,[7],55.1 µM (active)

# From PubChem BioAssay (EPA / NIEHS)
